SMILES strings stand for the structures. ± gives the standard deviation of the averaged measurements.
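Note: viability of the cells left after supernatant collection, read with Deep Blue dye added for 4 h, as absorbance at 570 nm minus 600 nm.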

The assay deals with MDA-MB-231. Briefly: cell viability relative to vehicle unstimulated control (fraction); higher = more viable cells. The settings on record: pre-treatment time: 18 h then 24 h IFNg/TNF.
Regarding `O=C(O)/C=C/c1ccccc1` [Trans-cinnamic acid] (compound dose: 10 uM), the cell viability was determined as 1.02 ± 0.019.

In the case of `C=C(C)[C@@H]1CC=C(C)C(=O)C1` [L(-)-carvone] (compound dose: 10 uM), the cell viability amounted to 0.965 ± 0.069.

As for `CC1OC(OC2C(OC3CCC4(C)C(CCC5(C)C4CC=C4C6CC(C)(C)CCC6(C(=O)OC6OC(COC7OC(CO)C(O)C(O)C7O)C(O)C(O)C6O)CCC45C)C3(C)CO)OCC(O)C2O)C(O)C(O)C1O` (configuration not stated) [Dipsacoside B] (compound dose: 10 uM), the cell viability stood at 0.976 ± 0.042. For `C=C(C)[C@@H]1CC[C@]2(C(=O)O[C@@H]3O[C@H](CO[C@@H]4O[C@H](CO)[C@@H](O[C@@H]5O[C@@H](C)[C@H](O)[C@@H](O)[C@H]5O)[C@H](O)[C@H]4O)[C@@H](O)[C@H](O)[C@H]3O)CC[C@]3(C)[C@H](CC[C@@H]4[C@@]5(C)CC[C@H](O[C@@H]6OC[C@H](O)[C@H](O)[C@H]6O[C@@H]6O[C@@H](C)[C@H](O)[C@@H](O)[C@H]6O)[C@@](C)(CO)[C@@H]5CC[C@]43C)[C@@H]12` [Pulchinenoside C] (compound dose: 10 uM), the cell viability was 0.9971 ± 0.0034. Next, `CC1=CCC(O)(C(C)C)CC1` (configuration not stated) [Terpineol] (compound dose: 10 uM): 0.969 ± 0.087; `C=C1C(=O)O[C@@H]2C[C@@]3(C)CCCC(=C)[C@@H]3C[C@H]12` [Isoalantolactone] (compound dose: 10 uM): 0.951 ± 0.082; `C=C[C@@]1(C)CC(=O)[C@]2(O)[C@@]3(C)[C@@H](O)CCC(C)(C)[C@@H]3[C@H](O)[C@H](OC(C)=O)[C@@]2(C)O1` [Forskolin] (compound dose: 10 uM): 0.785 ± 0.079.

Values taken from the supplement of paper PMC13094657.
